Laboratory results published in PubChem BioAssay (Tox21).
Several values for one entry are separate records, joined by “and”; a condition that tells them apart may be missing. Equal values may be shown once. Records with an inconclusive call do not appear. Activity calls are given as the source filed them. Unless noted, the call rests on the fitted dose curve; in most records, active means well fitted curve in the direction sought with a large enough effect in the repeat runs; inconclusive means weak or mixed curves; inactive means no such curve, though single readings can be large; an effect the other way counts as inactive or inconclusive.

Legend:
[1] = qHTS assay for small molecules that induce genotoxicity in human embryonic kidney cells expressing luciferase-tagged ATAD5 (AID 651632); further: nearly all actives have a fitted effect of over 15% in size
Summary of the method: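 Test compounds were delivered by pin tool onto HEK293T reporter cells (2,000/well) expressing ATAD5 fused to luciferase. After 16 hr at 37C, 5% CO2, Amplite was added for 30 min at room temperature and luminescence was measured.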

[2] = qHTS assay for small molecules that induce genotoxicity in human embryonic kidney cells expressing luciferase-tagged ATAD5 - cell viability (AID 651634; calls by dose curve; further: nearly all actives have a fitted effect of over 25% in size; further: potency means the concentration at half of the fitted maximal effect)
Summary of the method: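 Quantitative high-throughput format. HEK293T cells expressing ATAD5 fused to luciferase were plated at 2,000 cells/well and treated 15.5 hr with compound versus DMSO. Viability was determined by fluorescent live-cell protease substrate, 30 min at 37C.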

[3] = qHTS assay to test for compound auto fluorescence at 590 nm (red) in HepG2 cells (AID 720674)
Summary of the method: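 HepG2 cells, 2,000 per well in MEM with 10% FBS, attached overnight at 37 C, then got 23 nL compound or DMSO. After 1 hr at 37 C, 5% CO2, red fluorescence was read at 540/590 nm against Rose Bengal sodium as reference.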

[4] = qHTS assay to test for compound auto fluorescence at 535 nm (green) in HepG2 cells (AID 720675)
[5] = qHTS assay to test for compound auto fluorescence at 590 nm (red) in HEK293 cells (AID 720679)
Summary of the method: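 Red channel, Ex/Em 540/590nm; signal expressed as equivalency to Rose Bengal sodium. HEK293, 2,000 cells/well, 10% dialyzed FBS; 23 nL compound pinned after 4-5 hr attachment; overnight 37C/5% CO2 before reading.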

[6] = qHTS assay to test for compound auto fluorescence at 460 nm (blue) in HEK293 cell free culture (AID 720681)
Summary of the method: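 Compounds were added to cell-free DMEM with 10% FBS and fluorescence read directly. The blue channel used 405 nm excitation and 460 nm emission, with triamterene as the reference fluorophore.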

[7] = qHTS assay to test for compound auto fluorescence at 535 nm (green) in HEK293 cell free culture (AID 720682)
Summary of the method: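 Using fluorescein as calibrant, autofluorescence was quantified at 485/535 nm in cell-free DMEM containing 10% FBS after pintool addition of compound or vehicle.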

[8] = qHTS assay to test for compound auto fluorescence at 590 nm (red) in HepG2 cell free culture (AID 720684)
Summary of the method: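 Rose Bengal sodium served as the reference for red signal. Test compounds were dispensed into serum-containing MEM (10% FBS) without cells, and plates were read at 540/590 nm.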

[9] = qHTS assay to test for compound auto fluorescence at 460 nm (blue) in HepG2 cell free culture (AID 720685)
Summary of the method: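 Cell-free plates of MEM plus 10% FBS received 23 nL compound or DMSO vehicle; blue-channel (405/460 nm) intensity scored against triamterene as reference fluorophore.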

[10] = qHTS assay to test for compound auto fluorescence at 535 nm (green) in HepG2 cell free culture (AID 720686)
[11] = qHTS assay to test for compound auto fluorescence at 460 nm (blue) in HepG2 cells (AID 720687)
Summary of the method: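 HepG2 cells in MEM with 10% FBS, attached overnight at 37 C, were exposed to compound or DMSO for 1 hr at 37 C, 5% CO2. Blue fluorescence was read at 405/460 nm, with triamterene as reference fluorophore.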

[12] = qHTS assay to identify small molecule antagonists of the estrogen receptor alpha (ER-alpha) signaling pathway - cell viability counter screen (AID 743074; calls by dose curve;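 further: HEK293 cells carrying ER-alpha-UAS-bla reporter stimulated with 17beta-estradiol; nearly all actives have a fitted effect of over 45% in size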; further: potency means the concentration at half of the fitted maximal effect)
[13] = qHTS assay to identify small molecule antagonists of the estrogen receptor alpha (ER-alpha) signaling pathway using the BG1 cell line - cell viability counter screen (AID 743081);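 further: compound given together with 17beta-estradiol as the ER stimulus; series mostly up to about 70 µM; nearly all actives have a fitted effect of over 45% in size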
Aromatase (Homo sapiens) = Aromatase (Homo sapiens) (UniProt P11511); assay: qHTS assay to identify aromatase inhibitors (AID 743083); further: series mostly up to about 70 µM; nearly all actives have a fitted effect of over 55% in size
[14] = qHTS assay to identify aromatase inhibitors - cell viability counter screen (AID 743084);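 further: cells stimulated with testosterone during compound exposure; nearly all actives have a fitted effect of over 55% in size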
[15] = target: Aryl hydrocarbon receptor (Homo sapiens) (UniProt P35869); assay: qHTS assay to identify small molecule that activate the aryl hydrocarbon receptor (AhR) signaling pathway (AID 743085);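 further: HG2L7.5c1 human HepG2 liver cells with stably integrated DRE-driven firefly reporter; series mostly up to about 70 µM; nearly all actives have a fitted effect of over 15% in size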
Summary of the method: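 Measured in HG2L7.5c1 cells: CellTiter-Fluor signal (30 min incubation, 37C) for viability, then luciferase luminescence (30 min, room temperature). Compound contact time was 24 h at 37C, following a 5 h pre-incubation.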

[16] = qHTS assay to identify small molecule that activate the aryl hydrocarbon receptor (AhR) signaling pathway - cell viability counter screen (AID 743086);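 further: HepG2 liver cells carrying the AhR DRE luciferase reporter; series mostly up to about 70 µM; nearly all actives have a fitted effect of over 45% in size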
Summary of the method: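 HepG2-AhR-luc (HG2L7.5c1) cells, 4000/well, treated 24 h at 37 C with compound; viability measured as CellTiter-Fluor fluorescence after 30 min in the same wells as the luciferase read.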

[17] = qHTS assay to identify small molecule phospholipidosis (PLD) inducers (AID 1259344; active means well fitted curve in the direction sought with a large enough effect; an effect the other way counts as inactive or inconclusive)
Summary of the method: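 Read-out is LipidTOX Red fluorescence (ex 595/em 615) imaged in HepG2 cells after 24 h compound exposure at 37 C, with Hoechst nuclear counterstain (ex 352/em 461) allowing per-cell normalisation.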

[18] = target: Nuclear receptor subfamily 1 group I member 2 (Rattus norvegicus) (UniProt Q9R1A7); assay: Rat pregnane X receptor (rPXR) activation by small molecules, qHTS assay (AID 1346983); conditions: rPXR luciferase reporter cells, One-Glo luminescence, 24 h; max activation: hits give high values; further: nearly all actives have a fitted effect of over 20% in size
Summary of the method: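 Cell-based rPXR activation assay: rPXR cells, 2,000 per well, rested 5hr at 37 C, then exposed to compounds in DMSO for 24 hr at 37 C. Luciferase activity read by One-Glo luminescence after 30 min at room temperature.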

[19] = target: Nuclear receptor subfamily 1 group I member 2 (Homo sapiens) (UniProt O75469); assay: CYP3A4 induction through human pregnane X receptor (PXR) by small molecules, qHTS assay (AID 1346984); further: nearly all actives have a fitted effect of over 40% in size
Summary of the method: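 Human PXR activation is tracked via CYP3A4 promoter-luciferase in DPX-2 (HepG2) cells. Compounds treat cells for 24hr at 37C, and luminescence is read after One-Glo.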
On the % scale 0 is the no-effect control and ±100 the full control effect.

Sequence of Nuclear receptor subfamily 1 group I member 2 (Rattus norvegicus) (Q9R1A7 whole entry, looked up): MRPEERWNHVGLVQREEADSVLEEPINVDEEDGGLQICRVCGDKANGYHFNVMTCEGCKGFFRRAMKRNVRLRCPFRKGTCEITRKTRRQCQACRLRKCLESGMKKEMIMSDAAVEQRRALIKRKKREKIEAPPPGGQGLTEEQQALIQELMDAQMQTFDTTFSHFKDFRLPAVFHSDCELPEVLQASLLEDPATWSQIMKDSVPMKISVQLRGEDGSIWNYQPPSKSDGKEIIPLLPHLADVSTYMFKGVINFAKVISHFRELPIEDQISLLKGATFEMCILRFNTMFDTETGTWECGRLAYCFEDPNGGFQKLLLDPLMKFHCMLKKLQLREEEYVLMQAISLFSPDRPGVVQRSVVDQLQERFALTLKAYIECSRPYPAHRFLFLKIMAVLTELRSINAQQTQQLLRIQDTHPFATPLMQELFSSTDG
Sequence of Aromatase (Homo sapiens) (P11511 whole entry, looked up): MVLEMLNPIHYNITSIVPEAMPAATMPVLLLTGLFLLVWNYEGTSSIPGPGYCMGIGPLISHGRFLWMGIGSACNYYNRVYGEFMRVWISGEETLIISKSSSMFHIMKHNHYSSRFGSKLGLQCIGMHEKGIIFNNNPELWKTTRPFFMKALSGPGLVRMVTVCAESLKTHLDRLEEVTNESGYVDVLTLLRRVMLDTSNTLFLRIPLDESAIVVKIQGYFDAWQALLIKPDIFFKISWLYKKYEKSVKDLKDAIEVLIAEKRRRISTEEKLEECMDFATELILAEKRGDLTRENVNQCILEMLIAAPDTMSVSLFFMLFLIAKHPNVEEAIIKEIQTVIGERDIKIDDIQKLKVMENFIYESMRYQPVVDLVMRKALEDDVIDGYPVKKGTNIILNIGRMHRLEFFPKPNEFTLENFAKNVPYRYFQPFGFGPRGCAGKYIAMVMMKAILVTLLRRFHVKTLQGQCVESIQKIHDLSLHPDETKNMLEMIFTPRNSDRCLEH
Sequence of Aryl hydrocarbon receptor (Homo sapiens) (P35869 whole entry, looked up): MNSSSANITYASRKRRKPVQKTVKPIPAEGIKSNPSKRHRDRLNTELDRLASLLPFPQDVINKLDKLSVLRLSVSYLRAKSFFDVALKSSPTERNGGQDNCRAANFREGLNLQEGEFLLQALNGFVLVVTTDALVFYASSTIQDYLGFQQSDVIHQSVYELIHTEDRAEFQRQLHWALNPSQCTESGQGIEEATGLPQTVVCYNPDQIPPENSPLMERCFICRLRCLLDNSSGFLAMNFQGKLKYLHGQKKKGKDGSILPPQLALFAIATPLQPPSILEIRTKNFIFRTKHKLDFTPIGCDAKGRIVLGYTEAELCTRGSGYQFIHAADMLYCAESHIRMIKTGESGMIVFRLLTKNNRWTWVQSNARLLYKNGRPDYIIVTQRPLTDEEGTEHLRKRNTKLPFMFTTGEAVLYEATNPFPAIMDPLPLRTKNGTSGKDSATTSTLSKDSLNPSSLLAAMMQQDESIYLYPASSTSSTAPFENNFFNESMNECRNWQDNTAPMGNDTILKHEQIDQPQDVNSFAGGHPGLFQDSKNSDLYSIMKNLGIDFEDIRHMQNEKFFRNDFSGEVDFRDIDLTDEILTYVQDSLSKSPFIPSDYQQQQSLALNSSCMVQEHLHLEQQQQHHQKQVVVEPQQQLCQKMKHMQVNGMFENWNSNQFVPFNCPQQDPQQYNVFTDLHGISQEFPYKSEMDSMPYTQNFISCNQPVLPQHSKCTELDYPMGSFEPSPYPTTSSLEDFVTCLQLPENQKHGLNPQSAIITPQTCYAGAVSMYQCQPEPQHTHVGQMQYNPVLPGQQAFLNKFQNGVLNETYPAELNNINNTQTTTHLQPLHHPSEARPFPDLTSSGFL

CC(C)CCC(=O)O[C@H]1CC[C@H]2[C@@H]3CCC4=CC(=O)CC[C@]4(C)[C@H]3CC[C@]12C
inactive: Potency [1] | Potency [2] | outcome [3] | Potency [4] | outcome [5] | Potency [6] | Potency [7] | outcome [8] | Potency [9] | Potency [10] | Potency [11] | Potency [12] | Potency [13] | Potency (Aromatase (Homo sapiens)) | Potency [14] | Potency [15] | Potency [16] | Potency [17] | max activation [18] 2.99% | Potency [19]

O=C(CCl)c1ccc(Oc2ccc(C(=O)CCl)cc2)cc1
inactive: Potency [1] | Potency [2] | outcome [3] | Potency [4] | outcome [5] | Potency [6] | Potency [7] | outcome [8] | Potency [9] | Potency [10] | Potency [11] | Potency [12] | Potency [13] | Potency (Aromatase (Homo sapiens)) | Potency [14] | Potency [15] | Potency [16] | Potency [17] | max activation [18] 7.38% | Potency [19]

CC(=O)O[C@H]1C[C@H](O[C@H]2[C@@H](O)C[C@H](O[C@H]3[C@@H](O)C[C@H](OC4CC[C@@]5(C)[C@H](CC[C@@H]6[C@@H]5CC[C@]5(C)[C@@H](C7=CC(=O)OC7)CC[C@]65O)C4)O[C@@H]3C)O[C@@H]2C)O[C@H](C)[C@H]1O[C@@H]1O[C@H](CO)[C@@H](O)[C@H](O)[C@H]1O (some centres undefined)
active: Potency [2] 298 nM | Potency [12] 67.4 nM
inactive: Potency [1] | outcome [3] | Potency [4] | outcome [5] | Potency [6] | Potency [7] | outcome [8] | Potency [9] | Potency [10] | Potency [11] | Potency [13] | Potency (Aromatase (Homo sapiens)) | Potency [14] | Potency [15] | Potency [16] | Potency [17] | max activation [18] -3.5% | Potency [19]

N#CC1(N2CCCCC2)CCCCC1
inactive: Potency [1] | Potency [2] | outcome [3] | Potency [4] | outcome [5] | Potency [6] | Potency [7] | outcome [8] | Potency [9] | Potency [10] | Potency [11] | Potency [12] | Potency [13] | Potency (Aromatase (Homo sapiens)) | Potency [14] | Potency [15] | Potency [16] | Potency [17] | max activation [18] -1.32% | Potency [19]

C[N+]1(C)[C@@H]2CC[C@H]1CC(OC(=O)c1c[nH]c3ccccc13)C2 (some centres undefined)
inactive: Potency [1] | Potency [2] | outcome [3] | Potency [4] | outcome [5] | Potency [6] | Potency [7] | outcome [8] | Potency [9] | Potency [10] | Potency [11] | Potency [12] | Potency [13] | Potency (Aromatase (Homo sapiens)) | Potency [14] | Potency [15] | Potency [16] | Potency [17] | max activation [18] -3.92% | Potency [19]

NC1=NC(=O)N2CC12 (centres undefined)
inactive: Potency [1] | Potency [2] | outcome [3] | Potency [4] | outcome [5] | Potency [6] | Potency [7] | outcome [8] | Potency [9] | Potency [10] | Potency [11] | Potency [12] | Potency [13] | Potency (Aromatase (Homo sapiens)) | Potency [14] | Potency [15] | Potency [16] | Potency [17] | max activation [18] -1.23% | Potency [19]

C[N+]1([O-])[C@@H]2CC(OC(=O)[C@H](CO)c3ccccc3)C[C@H]1[C@@H]1O[C@@H]12 (some centres undefined)
inactive: Potency [1] | Potency [2] | outcome [3] | Potency [4] | outcome [5] | Potency [6] | Potency [7] | outcome [8] | Potency [9] | Potency [10] | Potency [11] | Potency [12] | Potency [13] | Potency (Aromatase (Homo sapiens)) | Potency [14] | Potency [15] | Potency [16] | Potency [17] | max activation [18] 6.47% and -0.453% | Potency [19]

CCCCCCC(=O)O[C@H]1CC[C@H]2[C@@H]3CC[C@H]4CC(=O)C=C(C)[C@]4(C)[C@H]3CC[C@]12C
inactive: Potency [1] | Potency [2] | outcome [3] | Potency [4] | outcome [5] | Potency [6] | Potency [7] | outcome [8] | Potency [9] | Potency [10] | Potency [11] | Potency [13] | Potency (Aromatase (Homo sapiens)) | Potency [14] | Potency [15] | Potency [16] | Potency [17] | max activation [18] -2.7% | Potency [19]

CCCC(C)C1(CC)C(=O)NC(=O)NC1=O (centres undefined)
inactive: Potency [1] | Potency [2] | outcome [3] | Potency [4] | outcome [5] | Potency [6] | Potency [7] | outcome [8] | Potency [9] | Potency [10] | Potency [11] | Potency [12] | Potency [13] | Potency (Aromatase (Homo sapiens)) | Potency [14] | Potency [15] | Potency [16] | Potency [17] | max activation [18] -2.06% | Potency [19]
